Pol eta inh-1: inhibitors of human DNA polymerase eta; Q9Y253; recombinant Pol eta, fluorescent DNA replication assay; Potency, µM (top dose mostly 114 µM), for inactives: at the top dose activity change, negative = inhibition, usual class: inhibitors; 1.2% of 390,000 active; also: potency is read from the fitted curve at half-maximal effect; % is scaled to controls: 0 for no effect and ±100 for the full control effect
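Pol eta (10 nM) was preincubated with compounds for 15 min at room temperature, after which fluorescent replication substrate (50 nM final) was added to start the reaction. Fluorescence was read kinetically at 0 and 10 min.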
PI5P4Ka inh: PI5P4K alpha (human) kinase inhibition. PI5P4Kalpha enzyme, ADP-Glo luminescence, 60 min; hits give low values. 1.2% of 330,000 active. P48426. max response, %; active = max response of -50% or lower; inconclusive = between -30% and -50%; inactive = -30% or higher; also: value at the top dose of about 77 µM; % is scaled to controls: 0 for no effect and ±100 for the full control effect
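Human PI5P4Kalpha with substrate in 0.038 M HEPES pH 7.4, 0.28 mM EGTA, 0.1% CHAPS, 5% DMSO; reaction started with 5 microM ATP (final), 60 min at room temperature. ADP formed read by ADP-Glo luminescence.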
Pol beta inh-1: blocks human DNA polymerase beta activity | Pol beta primer extension/strand displacement, fluorescence kinetic | Potency, µM (doses to about 114 µM), for inactives: at the top dose activity change, negative = inhibition, usual class: inhibitors | 1.3% of 340,000 active | AID 485314; also: potency is read from the fitted curve at half-maximal effect; % is scaled to controls: 0 for no effect and ±100 for the full control effect
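Reaction started by 50 nM substrate onto compound-treated Pol beta (10 nM, 15 min preincubation, room temperature); plates read at 0 min and 10 min. Normalized concentration-effect data fitted by four-parameter Hill equation.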
WRN helicase inh: blocks human WRN helicase. WRN helicase unwinding, fluorescent forked duplex, kinetic. Q14191. 0.46% of 360,000 active. Potency, µM (series often up to 114 µM), without a hit: at the highest dose activity change, negative = inhibition, actives largely listed as inhibitors; also: potency is read from the fitted curve at half-maximal effect; % is scaled to controls: 0 for no effect and ±100 for the full control effect; nearly all actives have a fitted effect of over 55% in size
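Screening of the MLSMR collection measured strand separation of a quenched forked DNA duplex (100 nM) by 20 nM WRN with 2 mM ATP, all final. Compounds were preincubated with enzyme 15 min at room temperature.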
POLI inh: blocks human DNA polymerase iota activity. 1% of 390,000 active. AID 588590. Potency, µM (titrated, usually from 115 µM), without a hit: at the top dose activity, negative = inhibition, hits mostly inhibitors. Pol iota fluorescent replication assay, 10 min; also: potency is read from the fitted curve at half-maximal effect
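Pol iota at 10 nM preincubated 15 min with compounds at room temperature; reaction started with fluorescent substrate, 50 nM final. Fluorescence read kinetically at 0 and 10 min; buffer-only wells as negative control.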
Pol kappa inh-1: DNA polymerase kappa (human) inhibition | AID 588579 | Q9UBT6 | 0.53% of 400,000 active | Potency, µM (doses to about 107 µM), without a hit: at the top dose activity, negative = inhibition, actives largely listed as inhibitors | purified Pol kappa, fluorescent DNA synthesis assay, 10 min; also: potency is read from the fitted curve at half-maximal effect; % is scaled to controls: 0 for no effect and ±100 for the full control effect
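Activity was followed as the change in fluorescence between reads at 0 and 10 min after starting the reaction with 50 nM substrate. Beforehand, 10 nM polymerase had been preincubated with compound for 15 min at room temperature.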
Pol beta inh-2: Validate hits inhibiting human DNA polymerase beta | 87% of 250 active | shares compounds with Pol beta inh-1 | AID 540280 | Potency, µM, usual class: inhibitors | Pol beta primer extension/strand displacement, fluorescence kinetic; calls by dose curve; also: potency is read from the fitted curve at half-maximal effect
Klenow inh: counter-screen for DNA polymerase beta inhibitors: Klenow fragment inhibition | activity change, negative = inhibition, % at 57.1 µM | 250 tested, under 10 active | AID 540300 | shares compounds with Pol beta inh-1 | Klenow exo- polymerase counter-screen, fluorescent DNA substrate
HIV RT counter: counter-screen for DNA polymerase beta inhibitors: HIV-1 RT inhibition; shares compounds with Pol beta inh-1; HIV-1 RT polymerase activity, counter-screen; activity % (negative = inhibition, positive = activation), % at 57.1 µM; 250 tested, under 10 active
POLB inh gel: validation of human DNA polymerase beta inhibitors; shares compounds with Pol beta inh-1; radiolabeled primer extension gel assay, phosphorimager; inhibition, % at 10 µM; 91% of 110 active; AID 540325;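 active = inhibition at 10 µM of 30% or more; inconclusive = no clear call, values can overlap the other calls; inactive = inhibition at 10 µM under 30%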
BAZ2B inh: confirmation of human BAZ2B bromodomain inhibitors; shares compounds with Pol kappa inh-1; AlphaScreen BAZ2B / biotin-H3K14Ac peptide displacement; Potency, µM, hits mostly inhibitors; 100% of 25 active; calls by dose curve
AlphaScreen ctr: interferes with AlphaScreen signal in BAZ2B counterscreen. shares compounds with Pol kappa inh-1. AlphaScreen biotin-His6 peptide bead counterscreen, signal decrease. Potency, µM (titrated, usually from 57.1 µM), inactives show at the top dose activity change, negative = inhibition, actives largely listed as inhibitors. 25 tested, under 10 active;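 active = clear concentration-dependent signal drop in the bead assay lacking the target, so a primary-screen artifact; inconclusive = weak, partial or single-dose response; inactive = no response, so a real primary hit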
PGK validate: TbPGK inhibition, hit validation. TbPGK coupled GAPDH assay, Kinase-Glo luminescence. Potency, µM (series often up to 57.5 µM), for the others: at the highest dose activity change, negative = inhibition, actives largely listed as inhibitors. 79% of 500 active. shares compounds with Pol kappa inh-1. AID 686980; also: potency is read from the fitted curve at half-maximal effect; % is scaled to controls: 0 for no effect and ±100 for the full control effect; nearly all actives have a fitted effect of over 65% in size
Pol iota confirm: Inhibitors of human DNA polymerase iota, confirmation. Pol iota primer extension, TAMRA/BHQ fluorescence. Potency, µM, usual class: inhibitors. 77% of 1,500 active. shares compounds with Pol kappa inh-1; also: potency is read from the fitted curve at half-maximal effect
Pol kappa inh-2: confirmation of human DNA polymerase kappa inhibitors; shares compounds with Pol eta inh-1; purified Pol-kappa, fluorescent strand-displacement substrate; Potency, µM, usual class: inhibitors; 76% of 920 active; AID 720501; also: potency is read from the fitted curve at half-maximal effect
Pol eta inh-2: confirmation of human DNA polymerase eta inhibitors | shares compounds with Pol eta inh-1 | Pol eta primer extension, TAMRA/BHQ fluorescence, 10 min | Potency, µM, actives largely listed as inhibitors | 64% of 2,600 active | AID 720502; also: potency is read from the fitted curve at half-maximal effect
An asterisk follows results filed as active; ? = inconclusive; . = no result shown; [ ] = remark or other dose. In the library only some 2.8% were active in any assay of this set; here they are far more common. Unless noted, calls follow the shape of the dose curve; as a rule, active = well fitted curve in the direction sought with a large enough effect; inconclusive = small, poorly fitted or top-dose-only effect, or another doubt; inactive = no such curve, though single readings can be large; an effect the other way counts as inactive or inconclusive.

SMILES | Pol eta inh-1 | PI5P4Ka inh | Pol beta inh-1 | WRN helicase inh | POLI inh | Pol kappa inh-1 | BAZ2B inh | AlphaScreen ctr | Pol iota confirm | others
CN1C(=O)C(=Cc2ccc(Sc3ccccc3)o2)C(=O)N(C)C1=S | 44.7µM* | ? | . | ? | ? | ? | . | . | ? | Pol kappa inh-2=16.8*;Pol eta inh-2=37.9*
O=C1C=C(N2CC2)c2ccccc2C1=O | 8.91µM* | -66.2* | . | 44.7µM* | . | . | . | . | 47.4* | Pol eta inh-2=30.1*
COc1cc2c(ccc3c4cc(OC)c(OC)cc4c[n+](C)c23)cc1O | ? | -6.4 | . | ? | ? | 31.6µM* | . | . | 18.9*
NCCCC[C@H](NC(=O)[C@H](Cc1ccccc1)NC(=O)[C@H](CCCN=C(N)N)NC(=O)[C@@H](N)Cc1ccc(O)cc1)C(N)=O | . | . | . | . | . | 6.3%[19.4 µM] | . | . | .
C=C(C)C(=O)Nc1cccc(C2=NOC3(C2)C[C@H](C(N)=O)N(C(=O)/C=C/C)C3)c1 (some centres not stated) | 8.91µM* | -11.2 | 5.01µM* | -28.7%[57.1 µM] | ? | ? | 7.08* | -6.6% | ? | Pol beta inh-2=7.08*;Klenow inh=2.7;HIV RT counter=9.0;Pol eta inh-2=19*
CC(C)c1ccc2c(c1O)CCC1C3=C(CC[C@]21C)C(=O)OC3 (some centres not stated) | . | . | . | . | . | -13.0%[60.1 µM] | . | . | .
COP(=S)(OC)Oc1ccc([N+](=O)[O-])cc1 | . | . | . | . | . | -16.7%[60.1 µM] | . | . | .
O=C(COC(=O)c1c2c(nc3ccccc13)/C(=C/c1ccco1)CC2)NC1CCCC1 | 3.55µM* | -71.1* | 3.16µM* | 31.6µM* | 12.6µM* | 31.6µM* | 7.08* | ? | 13.4* | Pol beta inh-2=25.1*;Klenow inh=-28.4;HIV RT counter=-5.2;POLB inh gel=98.8*;Pol kappa inh-2=11.9*;Pol eta inh-2=16.9*
CC[N+](C)(CC)CCCCOc1ccc2c(c1)C(=O)c1cc(OCCCC[N+](C)(CC)CC)ccc1-2 | ? | -13.3 | ? | 39.8µM* | 14.1µM* | ? | . | . | . | Pol eta inh-2=?
COc1ccc(-n2c(O)c(/C=C/C=Nc3ccccc3)c(=O)[nH]c2=O)cc1 | 20µM* | 8.2 | 20.6% | ? | ? | -10.7% | . | . | 59.7* | Pol kappa inh-2=37.7*;Pol eta inh-2=75.7*

Bioassay records from PubChem.
